Assay results taken from the supplement of paper PMC10849652.
About 8,800 targets were measured; listed, in parts, are those with a hit and a random draw of the rest. About 0.5% of all pairs of compound and target were hits.

Assays:
Experiment in all cases: log2 fold change, soluble protein after heating vs DMSO (PISA); higher = thermal stabilisation; K562 lysate, 10 uM; active = over 0.2 and 3.5 SD of the protein, either way, in both replicates (recomputed)
nilotinib = compound: Cc1cn(-c2cc(NC(=O)c3ccc(C)c(Nc4nccc(-c5cccnc5)n4)c3)cc(C(F)(F)F)c2)cn1 [nilotinib]
Procedure, shortened: (§1)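 Values give the log-two fold change in thermal stability against solvent controls, from duplicates. Crude K562 extract at 1 mg/mL protein, made by dounce homogenisation in PBS pH 7.4 with 1 mM MgCl2, was treated with 10 μM compound for 30 min. After 3 min heating across 48°C-58°C, aliquots were pooled, adjusted to 0.5% NP-40 at 4°C and centrifuged at 21,000xg for 90 min. The supernatant was measured by TMTpro 16plex LC-MS/MS with channel sums equalised.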

[1] = compound: Cc1nc(Nc2n[nH]c3c2CN(C(=O)N[C@H](CN(C)C)c2ccccc2)C3(C)C)c2sccc2n1
Procedure, shortened: as §1

dasatinib = compound: Cc1nc(Nc2ncc(C(=O)Nc3c(C)cccc3Cl)s2)cc(N2CCN(CCO)CC2)n1 [dasatinib]
Procedure, shortened: as §1

[2] = compound: Cc1ncc(-c2ccnc(Nc3ccc(S(C)(=O)=O)cc3)n2)n1C(C)C
Procedure, shortened: as §1

[3] = compound: Cn1cc(-c2ccc3c(c2)CCN3C(=O)Cc2cccc(C(F)(F)F)c2)c2c(N)ncnc21
Procedure, shortened: as §1

quisinostat = compound: Cn1cc(CNCC2CCN(c3ncc(C(=O)NO)cn3)CC2)c2ccccc21 [quisinostat]
Procedure, shortened: as §1

tipifarnib = compound: Cn1cncc1[C@@](N)(c1ccc(Cl)cc1)c1ccc2c(c1)c(-c1cccc(Cl)c1)cc(=O)n2C [tipifarnib]
Procedure, shortened: as §1

[4] = compound: NC(=O)Nc1cc(-c2cccc(F)c2)sc1C(=O)N[C@H]1CCCNC1
Procedure, shortened: as §1

[5] = compound: NC(=O)c1cnc(N[C@@H]2CCCC[C@@H]2N)nc1Nc1cccc(-n2nccn2)c1
Procedure, shortened: as §1

[6] = compound: NC1(c2ccc(-c3nc4ccn5c(=O)[nH]nc5c4cc3-c3ccccc3)cc2)CCC1
Procedure, shortened: as §1

Measured: log2 fold change

EMC7 (UniProt Q9NPA0)
inactive: nilotinib 0.047 | [1] -0.015 | dasatinib -0.022 | [2] 0.027 | [3] 0.001 | quisinostat -0.006 | tipifarnib -0.014 | [4] -0.003 | [5] 0.014 | [6] -0.073

FAM83D (UniProt Q9H4H8)
Chain of UniProt Q9H4H8 (Q9H4H8 whole entry, looked up): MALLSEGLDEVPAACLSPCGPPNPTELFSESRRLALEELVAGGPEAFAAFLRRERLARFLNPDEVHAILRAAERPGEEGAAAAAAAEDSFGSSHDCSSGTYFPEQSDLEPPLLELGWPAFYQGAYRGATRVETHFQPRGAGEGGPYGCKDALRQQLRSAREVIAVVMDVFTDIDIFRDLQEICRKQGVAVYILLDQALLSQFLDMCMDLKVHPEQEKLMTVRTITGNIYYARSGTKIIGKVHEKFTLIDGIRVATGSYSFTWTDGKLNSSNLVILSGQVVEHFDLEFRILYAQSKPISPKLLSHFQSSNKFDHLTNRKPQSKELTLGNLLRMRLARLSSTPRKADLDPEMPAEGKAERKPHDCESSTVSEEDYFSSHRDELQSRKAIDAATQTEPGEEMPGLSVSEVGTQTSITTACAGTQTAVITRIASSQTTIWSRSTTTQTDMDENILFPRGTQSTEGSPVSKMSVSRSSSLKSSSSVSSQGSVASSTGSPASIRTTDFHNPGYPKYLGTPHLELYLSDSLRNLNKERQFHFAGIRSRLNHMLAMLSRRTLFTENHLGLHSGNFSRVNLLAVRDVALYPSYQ
inactive: nilotinib -0.042 | [1] 0.004 | dasatinib -0.026 | [2] 0.008 | [3] -0.033 | quisinostat -0.061 | tipifarnib -0.02 | [4] -0.019 | [5] 0.05 | [6] 0.01

ERCC4 (UniProt Q92889)
inactive: nilotinib -0.047 | [1] -0.002 | dasatinib 0.01 | [2] -0.05 | [3] 0.033 | quisinostat -0.105 | tipifarnib -0.007 | [4] 0.041 | [5] 0.027 | [6] -0.004

GAMT (UniProt Q14353)
inactive: nilotinib -0.017 | [1] 0.022 | dasatinib 0.03 | [2] 0.129 | [3] -0.025 | quisinostat -0.043 | tipifarnib -0.137 | [4] 0.024 | [5] -0.016 | [6] -0.002

EPRS (UniProt P07814)
Chain of UniProt P07814 (P07814 whole entry, looked up): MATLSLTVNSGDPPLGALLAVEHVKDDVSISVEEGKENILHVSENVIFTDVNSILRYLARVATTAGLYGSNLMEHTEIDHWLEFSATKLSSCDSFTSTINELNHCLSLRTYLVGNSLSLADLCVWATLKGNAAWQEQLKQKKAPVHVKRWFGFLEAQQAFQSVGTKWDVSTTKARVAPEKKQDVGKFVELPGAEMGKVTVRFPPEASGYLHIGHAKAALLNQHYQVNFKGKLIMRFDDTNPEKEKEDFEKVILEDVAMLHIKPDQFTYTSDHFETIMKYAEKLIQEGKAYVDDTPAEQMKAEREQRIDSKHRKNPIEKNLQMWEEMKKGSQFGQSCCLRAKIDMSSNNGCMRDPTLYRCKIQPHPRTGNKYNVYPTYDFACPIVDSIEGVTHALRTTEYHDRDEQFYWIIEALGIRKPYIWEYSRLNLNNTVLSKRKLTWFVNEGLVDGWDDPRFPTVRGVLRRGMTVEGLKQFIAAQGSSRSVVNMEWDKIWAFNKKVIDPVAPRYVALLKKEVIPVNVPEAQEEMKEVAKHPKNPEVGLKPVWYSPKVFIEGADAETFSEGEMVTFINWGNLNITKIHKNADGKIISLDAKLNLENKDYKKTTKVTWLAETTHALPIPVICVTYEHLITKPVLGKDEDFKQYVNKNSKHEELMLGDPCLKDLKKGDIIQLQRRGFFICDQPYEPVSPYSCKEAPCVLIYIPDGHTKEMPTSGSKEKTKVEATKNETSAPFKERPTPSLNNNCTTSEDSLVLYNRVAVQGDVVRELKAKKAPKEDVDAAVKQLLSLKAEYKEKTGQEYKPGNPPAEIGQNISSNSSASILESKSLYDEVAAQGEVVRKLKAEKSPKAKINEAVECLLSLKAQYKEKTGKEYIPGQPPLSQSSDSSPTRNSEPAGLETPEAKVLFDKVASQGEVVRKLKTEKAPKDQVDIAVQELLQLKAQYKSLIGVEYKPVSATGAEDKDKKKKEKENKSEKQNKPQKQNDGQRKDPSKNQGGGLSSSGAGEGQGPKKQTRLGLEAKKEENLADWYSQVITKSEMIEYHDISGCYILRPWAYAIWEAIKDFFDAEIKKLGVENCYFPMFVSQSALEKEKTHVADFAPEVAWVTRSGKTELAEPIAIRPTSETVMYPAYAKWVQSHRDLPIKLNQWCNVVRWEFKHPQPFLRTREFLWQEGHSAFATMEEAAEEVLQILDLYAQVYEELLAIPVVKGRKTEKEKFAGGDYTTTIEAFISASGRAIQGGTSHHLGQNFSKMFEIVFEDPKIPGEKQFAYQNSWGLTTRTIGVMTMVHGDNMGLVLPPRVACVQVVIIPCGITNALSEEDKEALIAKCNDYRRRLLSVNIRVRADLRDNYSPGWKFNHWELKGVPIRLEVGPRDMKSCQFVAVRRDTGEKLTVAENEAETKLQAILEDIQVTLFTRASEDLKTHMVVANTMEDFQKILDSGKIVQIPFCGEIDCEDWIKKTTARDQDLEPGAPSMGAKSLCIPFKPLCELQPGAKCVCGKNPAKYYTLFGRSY
inactive: nilotinib 0.005 | [1] -0.002 | dasatinib -0.039 | [2] -0.01 | [3] 0.039 | quisinostat 0 | tipifarnib 0.011 | [4] 0.039 | [5] 0.002 | [6] -0.026

GALK1 isoform 2 (UniProt P51570)
inactive: nilotinib 0.01 | [1] -0.018 | dasatinib -0.024 | [2] -0.014 | [3] 0.03 | quisinostat -0.051 | tipifarnib 0.002 | [4] 0.04 | [5] -0.033 | [6] -0.006

FTL (UniProt P02792)
Chain of UniProt P02792 (P02792 whole entry, looked up): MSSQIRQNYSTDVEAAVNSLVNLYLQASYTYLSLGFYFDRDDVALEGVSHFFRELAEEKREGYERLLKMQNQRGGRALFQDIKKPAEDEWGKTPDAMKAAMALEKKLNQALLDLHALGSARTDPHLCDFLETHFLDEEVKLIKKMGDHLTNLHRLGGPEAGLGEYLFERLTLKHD
inactive: nilotinib -0.039 | [1] 0.035 | dasatinib -0.03 | [2] -0.038 | [3] -0.012 | quisinostat 0.043 | tipifarnib 0.017 | [4] 0.091 | [5] 0.009 | [6] 0.06

EWSR1 isoform 5 (UniProt Q01844)
inactive: [1] 0.019 | dasatinib 0.004 | [2] 0.036 | [3] -0.049 | quisinostat -0.025 | tipifarnib 0.082 | [4] 0.013 | [5] -0.002 | [6] 0.024
active: nilotinib -0.766

EEFSEC (UniProt P57772)
Chain of UniProt P57772 (P57772 whole entry, looked up): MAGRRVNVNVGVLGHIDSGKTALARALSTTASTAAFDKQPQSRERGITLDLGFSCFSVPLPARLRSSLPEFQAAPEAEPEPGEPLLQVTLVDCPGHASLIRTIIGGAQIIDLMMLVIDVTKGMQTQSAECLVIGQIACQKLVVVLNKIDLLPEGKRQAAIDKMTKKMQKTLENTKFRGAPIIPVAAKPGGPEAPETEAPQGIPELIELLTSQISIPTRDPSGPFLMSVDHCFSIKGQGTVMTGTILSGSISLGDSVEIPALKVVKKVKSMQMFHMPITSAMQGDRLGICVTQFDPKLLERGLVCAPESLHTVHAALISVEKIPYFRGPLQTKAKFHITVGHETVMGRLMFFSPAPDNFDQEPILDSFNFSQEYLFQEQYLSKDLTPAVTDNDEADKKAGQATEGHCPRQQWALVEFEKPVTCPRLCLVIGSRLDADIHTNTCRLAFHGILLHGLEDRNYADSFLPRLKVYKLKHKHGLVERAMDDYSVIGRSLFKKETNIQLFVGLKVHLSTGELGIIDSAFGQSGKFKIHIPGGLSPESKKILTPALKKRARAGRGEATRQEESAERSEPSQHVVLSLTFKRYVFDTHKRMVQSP
inactive: nilotinib 0.004 | [1] 0.01 | dasatinib -0.067 | [2] -0.03 | [3] 0.007 | quisinostat -0.043 | tipifarnib -0.003 | [4] 0.052 | [5] 0 | [6] -0.019

GALNT2 (UniProt Q10471)
inactive: nilotinib -0.02 | [1] -0.054 | dasatinib 0.003 | [2] 0.008 | [3] 0.008 | quisinostat 0.081 | tipifarnib -0.067 | [4] -0.004 | [5] -0.002 | [6] -0.031

FPGT (UniProt O14772)
inactive: nilotinib -0.006 | [1] -0.004 | dasatinib -0.057 | [2] 0.029 | [3] -0.014 | quisinostat -0.105 | tipifarnib -0.036 | [4] 0.046 | [5] 0.035 | [6] -0.03

G6PD isoform 2 (UniProt P11413)
inactive: nilotinib 0.013 | [1] -0.008 | dasatinib 0.01 | [2] -0.012 | [3] -0.01 | quisinostat -0.021 | tipifarnib 0.016 | [4] 0.012 | [5] -0.035 | [6] 0.008

FYB1 isoform 3 (UniProt O15117)
inactive: nilotinib 0.042 | [1] 0.004 | dasatinib -0.017 | [2] -0.025 | [3] 0.001 | quisinostat -0.068 | tipifarnib -0.012 | [4] 0.034 | [5] 0.005 | [6] 0.021

ERLIN2 (UniProt O94905)
Chain of UniProt O94905 (O94905 whole entry, looked up): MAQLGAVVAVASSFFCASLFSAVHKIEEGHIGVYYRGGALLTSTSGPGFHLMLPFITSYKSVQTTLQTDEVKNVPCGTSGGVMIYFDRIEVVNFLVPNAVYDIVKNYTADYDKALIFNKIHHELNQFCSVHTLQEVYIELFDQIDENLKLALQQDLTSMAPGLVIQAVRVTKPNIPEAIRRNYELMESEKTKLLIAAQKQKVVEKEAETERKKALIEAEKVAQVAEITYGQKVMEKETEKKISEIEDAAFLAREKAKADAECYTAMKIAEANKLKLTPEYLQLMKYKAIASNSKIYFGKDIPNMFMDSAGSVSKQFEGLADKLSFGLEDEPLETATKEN
inactive: nilotinib -0.009 | [1] 0.001 | dasatinib -0.013 | [2] -0.019 | [3] 0.03 | quisinostat 0.021 | tipifarnib 0.012 | [4] -0.038 | [5] 0.012 | [6] -0.01

FAM118B (UniProt Q9BPY3)
inactive: nilotinib -0.018 | [1] 0.002 | dasatinib -0.039 | [2] -0.009 | [3] -0.008 | quisinostat -0.06 | tipifarnib -0.015 | [4] 0.021 | [5] 0.032 | [6] -0.007

EIF2B4 isoform 2 (UniProt Q9UI10)
inactive: nilotinib -0.002 | [1] 0.004 | dasatinib -0.022 | [2] 0.003 | [3] 0.011 | quisinostat 0 | tipifarnib 0.037 | [4] 0.074 | [5] -0.003 | [6] 0.002

EP400 isoform 5 (UniProt Q96L91)
inactive: nilotinib -0.05 | [1] -0.04 | dasatinib 0.001 | [2] -0.025 | [3] -0.005 | quisinostat -0.014 | tipifarnib 0.04 | [4] 0.012 | [5] 0.019 | [6] -0.003

EGLN1 (UniProt Q9GZT9)
Chain of UniProt Q9GZT9 (Q9GZT9 whole entry, looked up): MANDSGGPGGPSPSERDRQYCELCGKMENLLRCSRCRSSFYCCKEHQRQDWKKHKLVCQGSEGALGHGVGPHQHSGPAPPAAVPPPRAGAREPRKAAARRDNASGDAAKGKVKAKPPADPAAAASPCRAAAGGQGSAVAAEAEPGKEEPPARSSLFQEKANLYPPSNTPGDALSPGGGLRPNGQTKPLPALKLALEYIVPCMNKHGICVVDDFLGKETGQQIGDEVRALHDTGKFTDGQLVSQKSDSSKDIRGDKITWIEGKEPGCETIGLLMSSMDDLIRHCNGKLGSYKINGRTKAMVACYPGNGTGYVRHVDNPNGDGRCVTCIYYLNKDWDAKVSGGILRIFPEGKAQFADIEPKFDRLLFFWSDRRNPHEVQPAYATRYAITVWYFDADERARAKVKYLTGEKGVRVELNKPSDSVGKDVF
inactive: nilotinib 0.006 | [1] 0.007 | dasatinib -0.045 | [2] -0.066 | [3] 0.03 | quisinostat -0.048 | tipifarnib -0.05 | [4] 0.044 | [5] 0.039 | [6] 0.006

FTSJ1 (UniProt Q9UET6)
inactive: nilotinib -0.013 | [1] -0.039 | dasatinib -0.016 | [2] -0.007 | [3] -0.007 | quisinostat -0.032 | tipifarnib -0.054 | [4] 0.035 | [5] -0.001 | [6] 0.029

ELF2 (UniProt Q15723)
Chain of UniProt Q15723 (Q15723 whole entry, looked up): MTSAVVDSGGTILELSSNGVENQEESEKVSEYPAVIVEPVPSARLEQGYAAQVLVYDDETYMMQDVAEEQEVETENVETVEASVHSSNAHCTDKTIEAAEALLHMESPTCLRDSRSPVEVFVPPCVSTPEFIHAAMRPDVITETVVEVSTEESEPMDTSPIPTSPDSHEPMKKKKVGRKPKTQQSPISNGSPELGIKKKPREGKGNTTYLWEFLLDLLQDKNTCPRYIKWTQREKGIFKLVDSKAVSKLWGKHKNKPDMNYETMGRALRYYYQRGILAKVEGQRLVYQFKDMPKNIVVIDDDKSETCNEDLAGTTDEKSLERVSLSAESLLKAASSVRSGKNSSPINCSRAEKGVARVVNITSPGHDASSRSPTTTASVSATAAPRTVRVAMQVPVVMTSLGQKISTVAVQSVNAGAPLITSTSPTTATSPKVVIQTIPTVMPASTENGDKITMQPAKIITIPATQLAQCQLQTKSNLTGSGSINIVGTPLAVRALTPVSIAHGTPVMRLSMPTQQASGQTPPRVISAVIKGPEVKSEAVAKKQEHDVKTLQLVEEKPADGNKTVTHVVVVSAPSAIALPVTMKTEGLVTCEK
inactive: nilotinib 0.032 | [1] -0.007 | dasatinib -0.105 | [2] 0.065 | [3] 0.068 | quisinostat 0.026 | tipifarnib -0.043 | [4] -0.035 | [5] -0.02 | [6] 0.032

DTYMK (UniProt P23919)
inactive: nilotinib -0.003 | [1] 0.002 | dasatinib -0.072 | [2] -0.007 | [3] -0.025 | quisinostat -0.009 | tipifarnib 0.017 | [4] 0.045 | [5] -0.024 | [6] -0.007

FBXO22 (UniProt Q8NEZ5)
inactive: nilotinib 0.005 | [1] 0.021 | dasatinib -0.028 | [2] -0.036 | [3] 0.025 | quisinostat -0.047 | tipifarnib 0.034 | [4] 0.012 | [5] -0.007 | [6] -0.016

FIG4 (UniProt Q92562)
inactive: nilotinib -0.02 | [1] 0.144 | dasatinib -0.007 | [2] 0.08 | [3] 0.145 | quisinostat 0.077 | tipifarnib -0.038 | [4] 0.013 | [5] -0.066 | [6] 0.06

GCDH (UniProt Q92947)
Chain of UniProt Q92947 (Q92947 whole entry, looked up): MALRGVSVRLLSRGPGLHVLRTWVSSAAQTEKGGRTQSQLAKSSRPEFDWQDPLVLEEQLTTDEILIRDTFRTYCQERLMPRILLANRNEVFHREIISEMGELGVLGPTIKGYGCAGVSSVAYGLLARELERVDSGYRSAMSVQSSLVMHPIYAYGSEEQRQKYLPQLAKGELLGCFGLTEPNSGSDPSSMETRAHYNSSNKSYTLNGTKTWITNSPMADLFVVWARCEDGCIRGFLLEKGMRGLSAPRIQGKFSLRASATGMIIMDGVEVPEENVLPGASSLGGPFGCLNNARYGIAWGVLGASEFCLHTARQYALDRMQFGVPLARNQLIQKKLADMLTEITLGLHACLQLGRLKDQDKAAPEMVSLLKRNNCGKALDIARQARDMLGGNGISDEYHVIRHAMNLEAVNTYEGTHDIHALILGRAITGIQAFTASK
inactive: nilotinib -0.018 | [1] -0.129 | dasatinib 0.024 | [2] -0.033 | [3] -0.022 | quisinostat -0.05 | tipifarnib -0.018 | [4] -0.07 | [5] -0.021 | [6] -0.044

FAM98A (UniProt Q8NCA5)
inactive: nilotinib -0.045 | [1] 0.034 | dasatinib -0.034 | [2] 0.018 | [3] -0.022 | quisinostat -0.042 | tipifarnib 0.009 | [4] -0.004 | [5] -0.028 | [6] -0.014

ESRRA (UniProt P11474)
inactive: nilotinib -0.121 | [1] 0.016 | dasatinib 0.061 | [2] 0.035 | [3] -0.096 | quisinostat -0.038 | tipifarnib 0.008 | [4] 0.158 | [5] -0.016 | [6] 0.016

EPS8L2 (UniProt Q9H6S3)
inactive: nilotinib -0.011 | [1] 0.05 | dasatinib 0.051 | [2] -0.121 | [3] 0.053 | quisinostat 0.013 | tipifarnib 0.013 | [4] 0.058 | [5] -0.01 | [6] 0.013

FDX2 (UniProt Q6P4F2)
Chain of UniProt Q6P4F2 (Q6P4F2 whole entry, looked up): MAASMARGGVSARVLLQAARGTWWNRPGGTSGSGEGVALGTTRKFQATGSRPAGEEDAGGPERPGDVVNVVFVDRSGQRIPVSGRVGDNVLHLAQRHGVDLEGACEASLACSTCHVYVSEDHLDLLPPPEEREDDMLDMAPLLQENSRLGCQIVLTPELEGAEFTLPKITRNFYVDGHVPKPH
inactive: nilotinib 0.135 | [1] -0.025 | dasatinib 0.058 | [2] -0.067 | [3] -0.006 | quisinostat -0.068 | tipifarnib 0.096 | [4] 0.05 | [5] -0.068 | [6] 0.052

FBXO38 (UniProt Q6PIJ6)
inactive: nilotinib 0.157 | [1] -0.203 | dasatinib -0.03 | [2] -0.125 | [3] -0.069 | quisinostat -0.028 | tipifarnib -0.071 | [4] 0.026 | [5] -0.031 | [6] 0.012
